# Measurements taken from the supplement of paper PMC12282887.
# ± gives the standard deviation of the averaged measurements.
# Legend:
# Experiment in all cases: promoter activity interaction Z-score (Lux/OD deviation from empty-vector control); higher = stronger promoter induction by the compound
# [1] = system: E. coli BW25113 acrABp lux reporter
# In short: (§1)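 Four 1:2 dilutions of each compound were tested in biological duplicates on E. coli BW25113 carrying low-copy luxCDABE promoter reporters, either wild type or deleted for one of three genes. Cultures of 40 µl LB Lennox in 384-well plates were kept at 37°C and read for OD600 and luminescence every 30 min for 12 h. Integration windows were 0–8 h for wild type and 1–9 h for deletion strains, and wells under 10% of the median growth value were discarded. The score is a Z-transformed residual of growth-normalised luminescence relative to a control fit.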
# [2] = system: E. coli BW25113 micFp lux reporter
# In short: as §1
# [3] = system: E. coli BW25113 ompFp lux reporter
# In short: as §1
# [4] = system: E. coli BW25113 robp lux reporter
# In short: as §1
# [5] = system: E. coli BW25113 soxSp lux reporter
# In short: as §1
# [6] = system: E. coli BW25113 tolCp lux reporter
# In short: as §1
# [7] = 1329.2 µg/ml, genetic background: wild type
# [8] = 1329.2 µg/ml, genetic background: ΔmarA
# [9] = 1329.2 µg/ml, genetic background: Δrob
# [10] = 1329.2 µg/ml, genetic background: ΔsoxS
# [11] = 2658.5 µg/ml, genetic background: wild type
# [12] = 2658.5 µg/ml, genetic background: ΔmarA
# [13] = 2658.5 µg/ml, genetic background: Δrob
# [14] = 2658.5 µg/ml, genetic background: ΔsoxS
# [15] = 5317 µg/ml, genetic background: wild type
# [16] = 5317 µg/ml, genetic background: ΔmarA
# [17] = 5317 µg/ml, genetic background: Δrob
# [18] = 5317 µg/ml, genetic background: ΔsoxS
# [19] = 10634 µg/ml, genetic background: wild type
# [20] = 10634 µg/ml, genetic background: ΔmarA
# [21] = 10634 µg/ml, genetic background: ΔsoxS
smiles,measurement,setting,value
CCN(CC)CCOC(=O)c1ccc(N)cc1 [Procaine],promoter activity interaction Z-score,[1]; [7],-0.662 ± 0.28
same,promoter activity interaction Z-score,[1]; [8],-0.602 ± 0.28
same,promoter activity interaction Z-score,[1]; [9],-0.872 ± 0.16
same,promoter activity interaction Z-score,[1]; [10],-0.805 ± 0.27
same,promoter activity interaction Z-score,[1]; [11],-0.675 ± 0.27
same,promoter activity interaction Z-score,[1]; [12],-0.191 ± 0.011
same,promoter activity interaction Z-score,[1]; [13],-0.754 ± 0.019
same,promoter activity interaction Z-score,[1]; [14],-0.807 ± 0.058
same,promoter activity interaction Z-score,[1]; [15],-0.798 ± 0.5
same,promoter activity interaction Z-score,[1]; [16],0.353 ± 0.5
same,promoter activity interaction Z-score,[1]; [17],-0.739 ± 0.25
same,promoter activity interaction Z-score,[1]; [18],-1.88 ± 0.78
same,promoter activity interaction Z-score,[1]; [19],-0.735 ± 0.28
same,promoter activity interaction Z-score,[1]; [20],-0.543 ± 0.93
same,promoter activity interaction Z-score,[1]; [21],-1.22 ± 0.13
same,promoter activity interaction Z-score,[2]; [7],0.885 ± 0.053
same,promoter activity interaction Z-score,[2]; [8],0.505 ± 0.026
same,promoter activity interaction Z-score,[2]; [9],0.103 ± 0.024
same,promoter activity interaction Z-score,[2]; [10],1.88 ± 0.031
same,promoter activity interaction Z-score,[2]; [11],1.93 ± 1.1
same,promoter activity interaction Z-score,[2]; [12],0.738 ± 0.027
same,promoter activity interaction Z-score,[2]; [13],0.206 ± 0.083
same,promoter activity interaction Z-score,[2]; [14],3.42 ± 0.14
same,promoter activity interaction Z-score,[2]; [15],2.99 ± 1
same,promoter activity interaction Z-score,[2]; [16],0.535 ± 0.11
same,promoter activity interaction Z-score,[2]; [17],0.692 ± 0.16
same,promoter activity interaction Z-score,[2]; [18],3.95 ± 0.25
same,promoter activity interaction Z-score,[2]; [19],4.96 ± 1.1
same,promoter activity interaction Z-score,[2]; [20],0.433 ± 0.12
same,promoter activity interaction Z-score,[2]; [21],1.99 ± 0.39
same,promoter activity interaction Z-score,[3]; [7],-1.52 ± 0.52
same,promoter activity interaction Z-score,[3]; [8],-1.23 ± 0.023
same,promoter activity interaction Z-score,[3]; [9],-1 ± 0.25
same,promoter activity interaction Z-score,[3]; [10],-1.06 ± 0.18
same,promoter activity interaction Z-score,[3]; [11],-1.95 ± 0.51
same,promoter activity interaction Z-score,[3]; [12],-1.57 ± 0.11
same,promoter activity interaction Z-score,[3]; [13],-1.23 ± 0.6
same,promoter activity interaction Z-score,[3]; [14],-2.1 ± 0.11
same,promoter activity interaction Z-score,[3]; [15],-2.79 ± 0.89
same,promoter activity interaction Z-score,[3]; [16],-2.57 ± 0.088
same,promoter activity interaction Z-score,[3]; [17],-2.71 ± 0.78
same,promoter activity interaction Z-score,[3]; [18],-3.43 ± 0.31
same,promoter activity interaction Z-score,[3]; [19],-3.06 ± 0.97
same,promoter activity interaction Z-score,[3]; [20],-3.26 ± 0.22
same,promoter activity interaction Z-score,[3]; [21],-2.71 ± 0.13
same,promoter activity interaction Z-score,[4]; [7],-0.965 ± 0.38
same,promoter activity interaction Z-score,[4]; [8],-0.355 ± 0.47
same,promoter activity interaction Z-score,[4]; [9],-0.376 ± 0.3
same,promoter activity interaction Z-score,[4]; [10],-0.451 ± 0.9
same,promoter activity interaction Z-score,[4]; [11],-0.714 ± 0.31
same,promoter activity interaction Z-score,[4]; [12],-0.386 ± 0.2
same,promoter activity interaction Z-score,[4]; [13],-0.635 ± 0.58
same,promoter activity interaction Z-score,[4]; [14],-1.84 ± 0.3
same,promoter activity interaction Z-score,[4]; [15],-0.969 ± 0.17
same,promoter activity interaction Z-score,[4]; [16],-0.0415 ± 0.013
same,promoter activity interaction Z-score,[4]; [17],-1.1 ± 0.3
same,promoter activity interaction Z-score,[4]; [18],-1.99 ± 0.064
same,promoter activity interaction Z-score,[4]; [19],-0.708 ± 0.78
same,promoter activity interaction Z-score,[4]; [20],-0.129 ± 0.82
same,promoter activity interaction Z-score,[4]; [21],-0.881 ± 1.3
same,promoter activity interaction Z-score,[5]; [7],0.403 ± 0.099
same,promoter activity interaction Z-score,[5]; [8],0.609 ± 0.067
same,promoter activity interaction Z-score,[5]; [9],0.838 ± 0.31
same,promoter activity interaction Z-score,[5]; [10],0.324 ± 0.23
same,promoter activity interaction Z-score,[5]; [11],0.281 ± 0.23
same,promoter activity interaction Z-score,[5]; [12],1.06 ± 0.17
same,promoter activity interaction Z-score,[5]; [13],1.61 ± 0.96
same,promoter activity interaction Z-score,[5]; [14],0.224 ± 0.071
same,promoter activity interaction Z-score,[5]; [15],0.719 ± 0.53
same,promoter activity interaction Z-score,[5]; [16],1.68 ± 0.037
same,promoter activity interaction Z-score,[5]; [17],1.63 ± 0.81
same,promoter activity interaction Z-score,[5]; [18],0.114 ± 0.72
same,promoter activity interaction Z-score,[5]; [19],0.878 ± 0.58
same,promoter activity interaction Z-score,[5]; [20],1.37 ± 0.74
same,promoter activity interaction Z-score,[5]; [21],-0.539 ± 1.1
same,promoter activity interaction Z-score,[6]; [7],0.541 ± 0.79
same,promoter activity interaction Z-score,[6]; [8],-0.042 ± 0.17
same,promoter activity interaction Z-score,[6]; [9],0.413 ± 1.2
same,promoter activity interaction Z-score,[6]; [10],-0.32 ± 1.4
same,promoter activity interaction Z-score,[6]; [11],0.257 ± 0.23
same,promoter activity interaction Z-score,[6]; [12],-0.2 ± 0.34
same,promoter activity interaction Z-score,[6]; [13],0.54 ± 1.8
same,promoter activity interaction Z-score,[6]; [14],-0.137 ± 0.1
same,promoter activity interaction Z-score,[6]; [15],-1.14 ± 0.3
same,promoter activity interaction Z-score,[6]; [16],-0.284 ± 0.59
same,promoter activity interaction Z-score,[6]; [17],-0.2 ± 0.18
same,promoter activity interaction Z-score,[6]; [18],0.786 ± 1
same,promoter activity interaction Z-score,[6]; [19],2.42 ± 2.2
same,promoter activity interaction Z-score,[6]; [20],1.73 ± 2.4
same,promoter activity interaction Z-score,[6]; [21],0.696
